Laboratory results: PubChem BioAssay (NCATS)
Records with an inconclusive call do not appear. Values without a mark were called inactive. The source made the active and inactive calls. The call rests on the fitted dose curve; in most records, active means well fitted inhibition curve with a large enough effect; inconclusive means small, poorly fitted or top-dose-only effect; inactive means no such curve, though single readings can be large or run the other way.

assay: Primary qHTS for small molecule stabilizers of the endoplasmic reticulum resident proteome: Secreted ER Calcium Modulated Protein (SERCaMP) assay (AID 1508630); conditions: SH-SY5Y GLuc-SERCaMP (Gaussia luciferase released on ER calcium loss) secretion, thapsigargin, luminescence; series mostly up to 38.4 µM; activity change, negative = inhibition: at the top concentration
Excerpt: Assay Provider: Brandon K. Harvey Ph.D.
National Institute on Drug Abuse, National Institutes of Health, Baltimore, MD
Endoplasmic reticulum (ER) dysregulation is associated with human pathologies including neurodegenerative, cardiovascular, muscular, and diabetic conditions. Maintenance of ER calcium is critical for functions of the ER and its depletion can lead to loss of ER resident proteins, in a process termed exodosis. Therapeutic compounds capable of attenuating the redistribution of ER proteins under pathological conditions may slow or stop disease progression. To identify such compounds, we performed a quantitative high-throughput screen (qHTS) using the SERCaMP assay, which monitors secretion of ER resident proteins triggered by calcium depletion.
SERCaMP was initially developed as a reporter of ER calcium homeostasis using a Gaussia luciferase with a modified signal peptide and carboxy-terminus (GLuc-SERCaMP), modifications that confer secretion of the reporter in response to ER calcium depletion (Henderson et al., 2014). The assay was used to screen 9,501 compounds, including a collection of drugs approved by the FDA (US), EMA (EU), NHI (Japan), and HC (Canada) regulatory agencies (Huang et al., 2011). Since the SERCaMP reporter reflects the exodosis phenomenon (Trychta et al., 2018a), compounds identified in the screen have the potential to prevent exodosis by different mechanisms such as stabilizing ER calcium or augmenting ERS retrieval.
1. Henderson, M.J., Wires, E.S., Trychta, K.A., Richie, C.T., and Harvey, B.K. (2014). SERCaMP: a carboxy-terminal protein modification that enables monitoring of ER calcium homeostasis. Mol Biol Cell 25, 2828-2839.
2. Huang, R., Southall, N., Wang, Y., Yasgar, A., Shinn, P., Jadhav, A., Nguyen, D.T., and Austin, C.P. (2011). The NCGC pharmaceutical collection: a comprehensive resource of clinically approved drugs enabling repurposing and chemical genomics. Sci Transl Med 3, 80ps16.
3. Trychta, K.A., Back, S., Henderson, M.J., and Harvey, B.K. (2018a). KDEL Receptors Are Differentially Regulated to Maintain the ER Proteome under Calcium Deficiency. Cell Rep 25, 1829-1840 e1826.
SEQUENCE No. (1, 2, 3, etc.); […] (e.g., Cells, Incubation, Reagent, etc.); VALUE and DESCRIPTION.
1; Reagent; 5 uL; 1000 SH-SY5Y cells per wells
3; Compound; 23 nL; Control inhibitor / compound library
5; Reagent; 100 nM; Thapsigargin
7; Reagent; 1 uL; 0.5x coelenterazine
8; Detection; Luminescence; ViewLux imaging system
NOTES (numbers refer to sequence above)
1; SH-SY5Y human neuroblastoma cells stably expressing GLuc-SERCaMP (SH-SY5Y-GLuc-ASARTDL) cells were seeded in 1,536 well white tissue culture treated plates (Corning, Cat# 7464) in DMEM-high glucose-sodium pyruvate (ThermoFisher Scientific, Cat #10569) supplemented with 10% bovine growth serum (Hyclone), 10 U/ml penicillin (Gibco), 10 ug/ml streptomycin (Gibco), and 20 mM HEPES.
2; Assay plates were incubated for 5 hour at 37C in a humidified incubator containing 5% CO2.
3; qHTS libraries (23 nl, final concentrations of 1.53 uM, 7.67 uM, 38.3 uM) or controls (neutral control: DMSO, positive control: dantrolene) were added using a Kalypsis pin-tool Robotic System equipped with 1536 pinheads.
4; Cells were then incubated for 16 hours at 37C, 5% CO2.
5; Thapsigargin was added at 100 nM to deplete ER calcium stores.
6; Cells were incubated for 4 hour (37 °C, 5% CO2)
7; Gaussia luciferase in the medium was measured by adding 1 ul of 0.5x coelenterazine (final concentration 0.07x) prepared in Gaussia Luciferase Glow Assay Buffer (Pierce), without addition of the Cell Lysis Buffer Reagent.
8; Luminescence was measured using a ViewLux […] CCD imaging system (Perkin Elmer) equipped with clear filters. […] The same controls were also used for the calculation of the Z' factor, a measure of assay quality control, as previously described (Zhang et al., 1999). […]
On the % scale 0 is the no-effect control and ±100 the full control effect; potency means the concentration at half of the fitted maximal effect.

| Compound | Potency | activity change, negative = inhibition [%] |
| --- | --- | --- |
| Nc1ncnc2c1ncn2[C@@H]1O[C@H](COP(=O)(O)CP(=O)(O)OP(=O)(O)O)[C@@H](O)[C@H]1O | inactive |  |
| O=C(CCN1CCN(CCO)CC1)N1c2ccccc2Sc2ccc(C(F)(F)F)cc21 |  | 34.9 |
| CC[C@@H](C)[C@H]1O[C@]2(CC[C@H]1C)C[C@@H]1C[C@@H](CC=C(C)[C@@H](O[C@H]3C[C@H](OC)[C@@H](O[C@H]4C[C@H](OC)[C@@H](O)[C@H](C)O4)[C@H](C)O3)[C@@H](C)C=CC=C3CO[C@@H]4[C@H](O)C(C)=C[C@@H](C(=O)O1)[C@]34O)O2 |  | -20.6 |
| OC[C@H]1O[C@@H](n2cnc3c(NC4CCCCC4)ncnc32)[C@H](O)[C@@H]1O | inactive |  |
| Ic1ccc(N2CCN(Cc3c[nH]c4ncccc34)CC2)cc1 | inactive |  |
| Cc1ccc(O)c(-n2nc3ccccc3n2)c1 |  | 21.7 |
| COc1cccc2c1C(=O)c1c(O)c3c(c(O)c1C2=O)C[C@@](O)(C(=O)CO)C[C@@H]3O[C@H]1C[C@H](N)[C@H](O[C@@H]2CCCCO2)[C@H](C)O1 |  | 51.1 |
| OCC1O[C@H](O)C(Cl)C(O)C1O (stereo not given in full) |  | 2.25 |
| CC(=O)N[C@H](C(=O)O)C(C)(C)SN=O |  | -19.3 |
| Nc1ccc(O)c(C(=O)O)c1 |  | -37.7 |
| O=C1O/C(=C/Br)CCC1c1cccc2ccccc12 (stereo not given) |  | 144 |
| COc1ccc2c(c1)CCC1C2CC[C@@]2(C)C1CC[C@@H]2NCCCCCCN1C(=O)CCC1=O (stereo not given in full) |  | -7.37 |
| O=C(O)CNC(=O)C(CS)Cc1ccccc1 (stereo not given) | inactive |  |
| OCC1O[C@H]([S-])[C@H](O)[C@@H](O)[C@@H]1O.[Au+] (stereo not given in full) |  | -4.65 |
| Nc1ncnc2c1ncn2[C@@H]1O[C@H](COP(=O)(O)OP(=O)(O)OP(=O)(O)OP(=O)(O)OC[C@@H]2O[C@H](n3cnc4c(N)ncnc43)[C@@H](O)[C@H]2O)[C@@H](O)[C@H]1O |  | -12.9 |
| CC(=O)/C=C1\C(=O)N(C)c2ccccc21 |  | 253 |
| CN(C)[C@@H]1C(=O)C(C(=O)NCN2CCCC2)=C(O)[C@@]2(O)C(=O)C3=C(O)c4c(O)cccc4[C@@](C)(O)C3C[C@@H]12 (stereo not given in full) |  | -18.2 |
| CC1(C)C[C@@H]1C(=O)N/C(=C\CCCCSC[C@H](N)C(=O)O)C(=O)O |  | -24.1 |
| Cc1c(Nc2ncccc2C(=O)O)cccc1C(F)(F)F |  | -15.5 |
| CCCSc1ccc2nc(NC(=O)OC)[nH]c2c1 |  | 42.7 |

| Compound | Potency | activity change, negative = inhibition [%] |
| --- | --- | --- |
| CC(N)C(=O)OC(C)(C)Cc1ccc(Cl)cc1 (stereo not given) |  | -25.7 |
| Nc1cc(-c2ccncc2)c[nH]c1=O |  | -21.2 |
| CN(C)CCC(c1ccc(Cl)cc1)c1ccccn1 (stereo not given) |  | -7.86 |
| CNC(=O)c1c(I)c(NC(=O)CCCCC(=O)Nc2c(I)c(C(=O)O)c(I)c(C(=O)NC)c2I)c(I)c(C(=O)O)c1I |  | -17.9 |
| Cc1nc2ccccc2n1Cc1ccc(Cl)cc1 |  | 13.5 |
| OC[C@H]1O[C@@H](n2cnc3c(NC4CCCC4)ncnc32)[C@H](O)[C@@H]1O | inactive |  |
| CCCCCCCCCCCCCCCCCC(=O)OC(CC(=O)O)C[N+](C)(C)C (stereo not given) |  | -0.398 |
| CCCCCCCC/C=C\CCCCCCCC(=O)NCCO | 12.6 µM (active) |  |
| N=C(N)SCCc1ccc(CCSC(=N)N)cc1 |  | -12.3 |
| NCCCCCCCCCCN |  | -8.74 |
| CC12C(=O)OC(=O)C1(C)C1CCC2O1 (stereo not given) | inactive |  |
| COc1ccccc1CNCCCCCCNCCCCCCCCNCCCCCCNCc1ccccc1OC | inactive |  |
| O=c1[nH]c2cc([N+](=O)[O-])c([N+](=O)[O-])cc2[nH]c1=O | inactive |  |
| COC(=O)c1nc(Cl)c(Cl)nc1N |  | 196 |
| Nc1nc(Cl)nc2c1ncn2[C@@H]1O[C@H](COP(=O)(O)OP(=O)(O)OP(=O)(O)O)[C@@H](O)[C@H]1O |  | 21 |
| NCCSSCCN |  | -8.69 |
| CCOc1ccc2nc(S(N)(=O)=O)sc2c1 |  | 25.3 |
| COc1cc2c(CCNC(C)=O)c[nH]c2cc1Cl | inactive |  |
| C#C[C@]1(O)CC[C@H]2[C@@H]3CCc4cc(O)ccc4[C@H]3CC[C@@]21C |  | 30.1 |
| Nc1nc(Nc2ccccc2)nc2c1ncn2[C@@H]1O[C@H](CO)[C@@H](O)[C@H]1O |  | -28.4 |
